Results: PubChem BioAssay (NCI)
Compounds without any hit were thinned out: in the full panel of roughly 83,000, 20% have a hit.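 Compound tested at a single concentration for 48 hours in 96-well plates; a percent growth value below 10 was scored as active.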 Activity calls are given as the source filed them.

Tests used:
Assay in all cases: NCI-60 one-dose screen, 48 h (100 = growth as untreated, 0 = no growth, -100 = all killed)
Settings in all cases: 10 µM unless noted
NCI-H23 lung = tested on: NCI-H23 lung
NCI-H322M lung = tested on: NCI-H322M lung
HOP-62 NSCLC = tested on: HOP-62 NSCLC
NCI-H460 lung = tested on: NCI-H460 lung
HOP-92 NSCLC = tested on: HOP-92 NSCLC
A549/ATCC NSCLC = tested on: A549/ATCC NSCLC
786-0 renal = tested on: 786-0 renal
COLO 205 colon = tested on: COLO 205 colon
DU-145 prostate = tested on: DU-145 prostate
K-562 leukemia = tested on: K-562 leukemia
MALME-3M melanoma = tested on: MALME-3M melanoma
MDA-MB-231 breast = tested on: MDA-MB-231 breast
RXF 393 renal = tested on: RXF 393 renal
SF-268 CNS = tested on: SF-268 CNS
SF-295 CNS = tested on: SF-295 CNS
SF-539 CNS = tested on: SF-539 CNS
UACC-257 melanoma = tested on: UACC-257 melanoma
M14 melanoma = tested on: M14 melanoma
HCT-15 colon = tested on: HCT-15 colon

Measured: growth

O=c1oc2ccc(Br)cc2c(=O)n1-c1ccc(Cl)cc1F
inactive: COLO 205 colon 21.5% | DU-145 prostate 16.4%
active: NCI-H23 lung 2.82% | NCI-H322M lung 5.97% | HOP-62 NSCLC 2.2% | NCI-H460 lung 2.87% | HOP-92 NSCLC -12.6% | A549/ATCC NSCLC 8.23% | 786-0 renal -1.15% | K-562 leukemia 6% | MALME-3M melanoma -30.6% | MDA-MB-231 breast -22.6% | RXF 393 renal 4.25% | SF-268 CNS 8.43% | SF-295 CNS -58.4% | SF-539 CNS 4.14% | UACC-257 melanoma -10.6% | M14 melanoma -11.9% | HCT-15 colon 0.07%

Cc1ccc(S(=O)(=O)c2c(COC(=O)c3cccc(C)c3)c(-c3ccccc3)nn2C)cc1
inactive: NCI-H23 lung 94.5% | HOP-62 NSCLC 18.1% | NCI-H460 lung 102% | HOP-92 NSCLC 71.4% | 786-0 renal 106% | DU-145 prostate 116% | MDA-MB-231 breast 14.3% | RXF 393 renal 93.4% | SF-268 CNS 68.3% | SF-295 CNS 54.7% | SF-539 CNS 21.4% | UACC-257 melanoma 83.5% | M14 melanoma 89.9% | HCT-15 colon 62.2%
active: NCI-H322M lung -4.7% | A549/ATCC NSCLC -32.7% | COLO 205 colon -95.9% | K-562 leukemia -23% | MALME-3M melanoma -47.5%

COc1cccc2cc(N(C)c3nc(C)nc4ccsc34)ccc12
inactive: NCI-H23 lung 22.3% | NCI-H322M lung 49.8% | HOP-62 NSCLC 17.1% | 786-0 renal 20.5% | MALME-3M melanoma 52.5% | MDA-MB-231 breast 28.9% | RXF 393 renal 40% | SF-268 CNS 21.7% | UACC-257 melanoma 37.7%
active: NCI-H460 lung 1.59% | HOP-92 NSCLC 8.89% | A549/ATCC NSCLC 7.7% | COLO 205 colon -56.9% | DU-145 prostate -4.03% | K-562 leukemia 5.29% | SF-295 CNS 3.17% | SF-539 CNS -15.5% | M14 melanoma 9.85% | HCT-15 colon 0.625%

O=S1(=O)CCN(Cc2ccccc2)CC1
inactive: NCI-H23 lung 98.4% | NCI-H322M lung 110% | HOP-62 NSCLC 96.7% | NCI-H460 lung 103% | HOP-92 NSCLC 79.5% | A549/ATCC NSCLC 104% | 786-0 renal 95.3% | COLO 205 colon 107% | DU-145 prostate 103% | K-562 leukemia 101% | MALME-3M melanoma 112% | MDA-MB-231 breast 105% | RXF 393 renal 121% | SF-268 CNS 92.2% | SF-295 CNS 97% | SF-539 CNS 95.6% | UACC-257 melanoma 105% | M14 melanoma 90.3% | HCT-15 colon 92.8%

COc1cc(C(=O)Nc2ccc(-c3nc4ccccc4[nH]3)cc2)cc(OC)c1OC
inactive: NCI-H23 lung 72.6% | NCI-H322M lung 94.5% | HOP-62 NSCLC 42.5% | NCI-H460 lung 22.6% | HOP-92 NSCLC 56.4% | A549/ATCC NSCLC 45.8% | 786-0 renal 73.4% | COLO 205 colon 44.6% | DU-145 prostate 87.9% | K-562 leukemia 15.2% | MALME-3M melanoma 81.3% | MDA-MB-231 breast 61.4% | RXF 393 renal 28% | SF-268 CNS 55.4% | SF-539 CNS 34.7% | UACC-257 melanoma 78.1% | M14 melanoma 43.5%
active: SF-295 CNS 9.85%
